Drawing on PubChem BioAssay (NCI), this text covers growth for 40 compounds.

Each structure is given as a SMILES string. This is part of a sample that, as a whole, favours compounds with a hit. Of some 83,000 tested, about 20% had one in any assay.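 Cells were grown in 96-well plates and exposed to the test compound at a single concentration for 48 hours; results are reported as percent growth, with values below 10 considered active.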 Unmarked numbers belong to inactive results. Active and inactive are the calls of the source.

The test deals with RXF 393 renal. Description: NCI-60 one-dose screen, 48 h (100 = growth as untreated, 0 = no growth, -100 = all killed). To be noted: 10 µM.
Regarding `CCOC(=O)c1sc2ncnc(Nc3ccc4c(cnn4C(=O)Nc4ccccc4)c3)c2c1C`, the growth is 55.4%.

For the compound `CCOC(=O)c1cc(C(=O)c2ccc(Cl)cc2)n2ccc(-c3cc[n+](CC(=O)c4ccc(OC)cc4)cc3)cc12`, the growth was 73.6%.

With `CC(CN(C)C)Oc1ccc(OC(C)CN(C)C)c2c1C(=O)c1ccccc1C2=O` (stereo not given), the growth was 59.2%.

As to `N#Cc1c(-c2ccc(Cl)cc2)n(O)c2ccccc12`, the growth is 9.91% (active).

On to `C=CCN(CC=C)C(=O)[C@H](CC)[C@@H]1CC[C@@H](C)[C@@H]([C@H](C)[C@@H](O)[C@@H](C)C(=O)[C@H](CC)C2O[C@]3(C=CC(=O)[C@]4(CC[C@@](C)([C@H]5CC[C@](O)(CC)[C@H](C)O5)O4)O3)[C@H](C)C[C@@H]2C)O1` (stereo not given in full), for which the growth was 21.4%.

As to `COc1cc(C2C(C#N)=C(N)Oc3cc(O)ccc32)cc(OC)c1OC` (stereo not given), the growth was -9.12% (active).

`O=C(CI)OCC(COC(=O)CI)OC(=O)CI`: the growth is 24.7%.

With `Cc1ccc(C(=O)C2C(=O)C3CCC2C3)cc1` (stereo not given), the growth is 109%.

As to `CCc1ccc(C2=NN(c3ccc(S(C)(=O)=O)cc3)C(=O)CC2)cc1`, the growth is 27.4%.

On to `CC(C)(C)c1ccc(S(=O)(=O)Oc2ccc(NC(=O)C3CCCCC3)cc2)cc1`, for which the growth is 65.1%.

Regarding `N#CC1=CC2CN(Cc3ccccc3)C1C1C(=O)N(c3ccccc3)C(=O)C21` (stereo not given), the growth is 103%.

Consider `CN(C)CCCOc1ccccc1NC1=C(Cl)C(=O)C(Nc2ccccc2OCCCN(C)C)=C(Cl)C1=O`, for which the growth was -98.2% (active).

`CCOC(=O)c1cc(C(=O)c2cc(OC)c(OC)c(OC)c2)n2c1ccc1c3cccnc3ccc12`: the growth is 66.8%.

With `COc1cc2cc(Oc3ccc(NC(=O)c4ccccc4)cc3)c(C)nc2cc1OC`, the growth was 53.3%.

`COC(=O)c1cc2oc(/C=C3/SC(=S)N(N)C3=O)cc2n1Cc1ccccc1`: the growth was -19.1% (active).

Regarding `CC[C@@H](C(=O)[C@@H](C)[C@@H](O)[C@H](C)[C@@H]1O[C@@H]([C@@H](CC)C(=O)N(CC)CC)CC[C@@H]1C)C1O[C@]2(C=CC(=O)[C@]3(CC[C@@](C)([C@H]4CC[C@](O)(CC)[C@H](C)O4)O3)O2)[C@H](C)C[C@@H]1C` (stereo not given in full), the growth was 28.2%.

Take `Cc1ccc(N=Nc2ccccc2)cc1`: the growth is 106%.

As for `COc1cc(-c2nn(-c3cccc(NC(=O)CCNc4ccc(N5CCOCC5)cc4)c3)cc2-c2ccncc2)ccc1Cl`, the growth was 20.9%.

Regarding `O=c1oc2c(cc1-c1ccc(F)cc1)C(O)Oc1ccccc1-2` (stereo not given), the growth was 93.9%.

Take `CCOC(=O)c1cc(C(=O)c2cc(OC)c(OC)c(OC)c2)n2ccc(-c3cc[n+](CC(=O)c4cc(OC)c(OC)c(OC)c4)cc3)cc12`: the growth was 65.7%.

Turning to `CC(CN(C)C)Oc1ccccc1NC1=C(Cl)C(=O)C(Nc2ccccc2OC(C)CN(C)C)=C(Cl)C1=O` (stereo not given), the growth is -90.7% (active).

On to `O=C(CCCSc1nc(-c2ccc(Cl)cc2)cc(-c2ccc(Cl)cc2)n1)NO`, for which the growth is -15.3% (active).

In the case of `CC[C@@H]1NC(=O)[C@H]([C@H](O)[C@H](C)C/C=C/c2ccc(CN3C(=O)CCCC3=O)cc2)N(C)C(=O)[C@H](C(C)C)N(C)C(=O)[C@H](CC(C)C)N(C)C(=O)[C@H](CC(C)C)N(C)C(=O)[C@@H](C)NC(=O)[C@H](C)NC(=O)[C@H](CC(C)C)N(C)C(=O)[C@H](C(C)C)NC(=O)[C@H](CC(C)C)N(C)C(=O)CN(C)C1=O`, the growth was 17.3%.

On to `CCNc1nc(C(F)(F)F)nc2c1sc(=S)n2-c1ccccc1`, for which the growth was 100%.

In the case of `COc1cc2c3c(n(C4CCN(C)CC4)c(=O)c2cc1OC)-c1cc2c(cc1C3=O)OCO2`, the growth was 68.2%.

`Cc1cc(C)nc(NS(=O)(=O)c2ccc(Nc3nc4nc(NCc5ccccc5)nc(-c5ccc(O)cc5)c4c(=O)[nH]3)cc2)n1`: the growth is -1.77% (active).

For the compound `Oc1ccc(/C=N/N=C2c3ccccc3-c3ccccc32)c(O)c1`, the growth is 49.6%.

`CN1CCN(CC(=O)Nc2cccc(-n3cc(-c4ccncc4)c(-c4ccc(Cl)c(O)c4)n3)c2)CC1`: the growth is 35%.

`CNS(=O)(=O)Oc1ccc(-c2ccc3occc3c2)cc1`: the growth is 122%.

As to `Cc1n[nH]c(C)c1N=Nc1cccc2c1C(=O)c1ccccc1C2=O`, the growth was 87.6%.

`Clc1ccc(C2=NN=C3C(Cc4ccccc4)=Nc4ccccc4N3C2)cc1`: the growth is 82.1%.

Consider `CCOC(=O)N/N=C/c1ccc(OC)c(OC)c1`, for which the growth was 101%.

As to `COc1cc(-c2nn(-c3cccc(NC(=O)NCCNC(=O)c4ccccc4)c3)cc2-c2ccncc2)ccc1Cl`, the growth is -23.4% (active).

With `CCOC(=O)c1cc(C(=O)c2cc(OC)c(OC)c(OC)c2)n2ncc3ccccc3c12`, the growth is 88.3%.

Regarding `NC1=CC(=O)C(=O)c2cccnc21`, the growth is 83.5%.

In the case of `COc1ccc(Cl)cc1Nc1nc(C(F)(F)F)ccc1C(=O)N/N=C/c1cc(OC)c(OC)c(OC)c1`, the growth was -10.2% (active).

Take `COc1ccc(C(c2ccc(OCCN(C)C)cc2)c2cc3ccccc3c3ccccc23)cc1` (stereo not given): the growth is 49.5%.

With `COc1cc(C(=O)/C=C/c2c[nH]c3ccccc23)cc(OC)c1OC`, the growth is 43%.

Turning to `CC(C)(C)OC(=O)CC(S(=O)(=O)c1ccccc1)S(=O)(=O)c1ccccc1`, the growth is 69.4%.

As for `CC(C)(C)OC(=O)CN1CCc2c(sc3ncnc(N/N=C/c4cccc5ccccc45)c23)C1`, the growth is 55.9%.
